For six molecules, growth results are on record in PubChem BioAssay (NCI).

Values joined by “and” are separate entries in the source; they are usually repeats but may differ in a detail not shown here. Equal values may be shown once. Compounds without any hit were thinned out: in the full panel of roughly 83,000, 20% have a hit.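 Cells were grown in 96-well plates and exposed to the test compound at a single concentration for 48 hours; results are reported as percent growth, with values below 10 considered active.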 A number with no mark means an inactive call. Active and inactive are the calls of the source.

Test systems include NCI-H23 lung; NCI-H226 lung; NCI-H322M lung; HOP-62 NSCLC; NCI-H460 lung; HOP-92 NSCLC; NCI-H522 lung; A549/ATCC NSCLC; 786-0 renal; COLO 205 colon; DU-145 prostate; K-562 leukemia; MALME-3M melanoma; MDA-MB-231 breast; RXF 393 renal; SF-268 CNS; SF-295 CNS; SF-539 CNS; UACC-257 melanoma.
Holding throughout (assay): NCI-60 one-dose screen, 48 h (100 = growth as untreated, 0 = no growth, -100 = all killed)
Another experiment relates to M14 melanoma. Particulars: 10 µM unless noted.

As to `Cc1cc(O)c2c(c1O)C(=O)C13C(=C2O)C(=O)C2C(O)C1C1C(O)C3C(=O)C3=C(O)c4c(O)cc(C)c(O)c4C(=O)C321` (stereo not drawn), the growth with NCI-H23 lung (10 µM) is 32.3%; with NCI-H226 lung (10 µM), -2.71% (active); with NCI-H322M lung (10 µM) it was 19.4%; in the experiment on HOP-62 NSCLC (10 µM), 3.99% (active); in the experiment with NCI-H460 lung (10 µM), 0.0816% (active); in the experiment with HOP-92 NSCLC (10 µM), -18.2% (active). Moreover, the growth in the experiment on NCI-H522 lung (10 µM) was 5.74% (active); with A549/ATCC NSCLC (10 µM) it was -11.4% (active); with 786-0 renal (10 µM) it was -33.2% (active); with COLO 205 colon (10 µM), -30.4% (active); in the experiment with DU-145 prostate (10 µM), -6.49% (active); in the experiment on K-562 leukemia (10 µM), 9.5% (active). The growth in the experiment with MALME-3M melanoma (10 µM) was -2.77% (active); in the experiment on MDA-MB-231 breast (10 µM), 13.6%; in the experiment on RXF 393 renal (10 µM), -13.7% (active); in the experiment with SF-268 CNS (10 µM) it was 10.6%; in the experiment on SF-295 CNS (10 µM), -30.2% (active); in the experiment with SF-539 CNS (10 µM), -47.2% (active). Moreover, the growth in the experiment with UACC-257 melanoma (10 µM) was 8.71% (active).

With `COc1ccc(C(C#N)=C2C=CC(=NO)C=C2)cc1`, the growth with NCI-H23 lung (10 µM) is 94.9%; in the experiment on NCI-H226 lung (10 µM), -14.3% (active); with NCI-H322M lung (10 µM), 94.3%; in the experiment on HOP-62 NSCLC (10 µM) it was 47.7%; in the experiment with NCI-H460 lung (10 µM), 65.8%; in the experiment with HOP-92 NSCLC (10 µM), 137%. The growth with NCI-H522 lung (10 µM) is -24.7% (active); in the experiment with A549/ATCC NSCLC (10 µM), 88.9%; with 786-0 renal (10 µM), 34.9%; in the experiment with COLO 205 colon (10 µM), 127%; with DU-145 prostate (10 µM) it was 72.4%; in the experiment with K-562 leukemia (10 µM), 46.6%. In addition, the growth was 103% with MALME-3M melanoma (10 µM); 96.3% with MDA-MB-231 breast (10 µM); 113% in the experiment on RXF 393 renal (10 µM); 80.9% in the experiment with SF-268 CNS (10 µM); 106% in the experiment on SF-295 CNS (10 µM); 79% with SF-539 CNS (10 µM). Further, the figures for the growth with UACC-257 melanoma (10 µM) and with M14 melanoma were 58.1% and 79.1%, respectively.

For the molecule `CN(CC(=O)O)c1ccc(/C=C/c2ccnc3ccccc23)cc1`, the growth was 99% in the experiment on NCI-H23 lung (10 µM); 60.8% with NCI-H226 lung (10 µM); 98.7% with NCI-H322M lung (10 µM); 83.5% in the experiment with HOP-62 NSCLC (10 µM); 94.5% in the experiment with NCI-H460 lung (10 µM); 46.2% in the experiment on HOP-92 NSCLC (10 µM). In addition, the growth with NCI-H522 lung (10 µM) is 78.1%; with A549/ATCC NSCLC (10 µM) it was 74.3%; in the experiment with 786-0 renal (10 µM) it was 95.8%; with COLO 205 colon (10 µM) it was 91.2%; in the experiment with DU-145 prostate (10 µM) it was 97.7%; in the experiment on K-562 leukemia (10 µM) it was 50.5%. The growth is 99.2% with MALME-3M melanoma (10 µM); 66.8% with MDA-MB-231 breast (10 µM); 111% with RXF 393 renal (10 µM); 90.1% in the experiment on SF-268 CNS (10 µM); 92.2% in the experiment with SF-295 CNS (10 µM); 90.3% with SF-539 CNS (10 µM). Besides, the growth was 86.9% in the experiment on UACC-257 melanoma (10 µM) and 90.3% with M14 melanoma.

Take `S=P(N1CC1)(N1CC1)N1CC1`: the growth in the experiment on NCI-H23 lung (10 µM) is 100% and 73.4%; with NCI-H23 lung (100 µM) it was 33%; with NCI-H226 lung (10 µM) it was 102% and 80.4%; with NCI-H226 lung (100 µM), 62.4%; with NCI-H322M lung (10 µM), 102% and 98.2%; with NCI-H322M lung (100 µM), 89.4%. Further, the growth in the experiment on HOP-62 NSCLC (10 µM) was 109% and 36.8%; with HOP-62 NSCLC (100 µM), 47.9%; with NCI-H460 lung (10 µM) it was 116% and 40.2%; in the experiment with NCI-H460 lung (100 µM) it was 26.3%; with HOP-92 NSCLC (10 µM), 99.9%; in the experiment on HOP-92 NSCLC (100 µM), 36.1%. The growth is 104% and 82.9% in the experiment with NCI-H522 lung (10 µM); 59.5% in the experiment on NCI-H522 lung (100 µM); 103% and 69.9% in the experiment with A549/ATCC NSCLC (10 µM); 52.2% in the experiment on A549/ATCC NSCLC (100 µM); 100% and 83.6% with 786-0 renal (10 µM); 21.6% in the experiment on 786-0 renal (100 µM). Also, the growth in the experiment on COLO 205 colon (10 µM) is 106% and 121%; in the experiment on COLO 205 colon (100 µM), 78.6%; with DU-145 prostate (10 µM), 121% and 71.9%; in the experiment with DU-145 prostate (100 µM), -0.811% (active); in the experiment on K-562 leukemia (10 µM) it was 109% and 53.2%; in the experiment with K-562 leukemia (100 µM) it was 43.4%. The growth in the experiment with MALME-3M melanoma (10 µM) was 98.1% and 97.8%; in the experiment with MALME-3M melanoma (100 µM), 82%; in the experiment with MDA-MB-231 breast (10 µM), 100% and 103%; in the experiment on MDA-MB-231 breast (100 µM), 101%; in the experiment on RXF 393 renal (10 µM), 120% and 86%; in the experiment on RXF 393 renal (100 µM), 14.4%. Besides, the growth was 124% and 83.6% in the experiment with SF-268 CNS (10 µM); 36.5% with SF-268 CNS (100 µM); 104% and 81.7% in the experiment with SF-295 CNS (10 µM); 14.3% with SF-295 CNS (100 µM); 113% and 94.6% in the experiment on SF-539 CNS (10 µM); -8.76% (active) in the experiment with SF-539 CNS (100 µM). Besides, the growth in the experiment with UACC-257 melanoma (10 µM) is 107% and 87.7%; in the experiment on UACC-257 melanoma (100 µM) it was 37.2%; in the experiment on M14 melanoma, 96.2% and 60.4%.

Turning to `O=C1C(Cl)=C(Cl)C(Cl)(Cl)C(Cl)C1(Cl)Cl` (stereo not drawn), the growth in the experiment on NCI-H23 lung (10 µM) was 106%; in the experiment with NCI-H226 lung (10 µM), 105%; in the experiment on NCI-H322M lung (10 µM), 103%; with HOP-62 NSCLC (10 µM), 98.5%; with NCI-H460 lung (10 µM), 118%; with HOP-92 NSCLC (10 µM), 104%. Besides, the growth in the experiment on NCI-H522 lung (10 µM) was 89.3%; in the experiment with A549/ATCC NSCLC (10 µM), 105%; in the experiment on 786-0 renal (10 µM), 102%; in the experiment with COLO 205 colon (10 µM) it was 105%; in the experiment on DU-145 prostate (10 µM) it was 114%; with K-562 leukemia (10 µM), 102%. Moreover, the growth with MALME-3M melanoma (10 µM) was 99.9%; in the experiment on MDA-MB-231 breast (10 µM), 96.2%; in the experiment with RXF 393 renal (10 µM), 116%; in the experiment on SF-268 CNS (10 µM), 108%; in the experiment with SF-295 CNS (10 µM), 94.5%; with SF-539 CNS (10 µM), 96.2%. Further, the growth is 110% in the experiment with UACC-257 melanoma (10 µM) and 103% with M14 melanoma.

In the case of `CN(C)c1ccc(/C=C/c2ccnc3ccccc23)cc1N`, the growth in the experiment on NCI-H23 lung (10 µM) was 48.8%; with NCI-H226 lung (10 µM) it was 53%; with NCI-H322M lung (10 µM) it was 85.1%; in the experiment on HOP-62 NSCLC (10 µM), 77.2%; with NCI-H460 lung (10 µM), 77.9%; in the experiment on HOP-92 NSCLC (10 µM) it was -3.62% (active). Also, the growth in the experiment with NCI-H522 lung (10 µM) is 56.6%; with A549/ATCC NSCLC (10 µM) it was 72.6%; with 786-0 renal (10 µM), 85.6%; in the experiment with COLO 205 colon (10 µM), 62.9%; with DU-145 prostate (10 µM), 83.5%; in the experiment with K-562 leukemia (10 µM), 31.1%. Besides, the growth was 68% with MALME-3M melanoma (10 µM); 46.1% in the experiment on MDA-MB-231 breast (10 µM); 80.9% in the experiment with RXF 393 renal (10 µM); 87.4% in the experiment on SF-268 CNS (10 µM); 74.8% with SF-295 CNS (10 µM); 76.9% with SF-539 CNS (10 µM). Moreover, the growth in the experiment on UACC-257 melanoma (10 µM) was 58.7%; with M14 melanoma it was 73.9%.
